Source: PubChem (several laboratories)
Sampled rows, rich in hits. Any-hit rate of the full collection: about 4.7%.
TIM10 inh – growth inhibitors of TIM10 yeast strain. S. cerevisiae TIM10 strain growth, BacTiter-Glo luminescence, 24 h. inhibition, % at 10 µM. actives 1.4% (n = 330,000). AID 463195;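 active means inhibition of 40% or more at the single tested concentration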;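 further: wild-type TIM10 isogenic control strain grown at permissive 25 °C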
tim10-1 inh – tim10-1 yeast growth inhibition; S. cerevisiae tim10-1 ts strain growth, BacTiter-Glo, 24 h; inhibition, % at 20 µM; actives 2.2% (n = 330,000);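 active means inhibition of at least 40%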;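 further: mutant grown at 25 °C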
PfHsp90 yeast 2 – reduces growth (ATP signal) of yeast expressing P. falciparum Hsp90; S. cerevisiae expressing PfHsp90, BacTiter-Glo ATP, 48 h; yeast lacking PDR1 and PDR3 efflux regulators; inhibition, % at 9.4 µM; actives 0.32% (n = 310,000);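 active means every replicate shows inhibition above about 80%, whatever the replicate mean, limit read from the data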
SKKanGAS inh – blocks kanamycin growth of S. pyogenes SKKanGAS strain; BacTiter-Glo, 6 h; inhibition, % at 7.5 µM; actives 1.3% (n = 300,000); AID 1662;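 active means mean replicate score, as percent of positive control median, at least 50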;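 further: strain carries kanamycin resistance gene driven by streptokinase promoter and grows in 40 µg/ml kanamycin; loss of luminescence reflects streptokinase promoter inhibition or plain growth inhibition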
tim23-1 inh – tim23-1 yeast growth inhibition; S. cerevisiae tim23-1 growth, BacTiter-Glo luminescence, 24 h; inhibition, % at 20 µM; actives 1.3% (n = 330,000);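 active means growth inhibition of the mutant yeast at or above 50%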;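 further: temperature-sensitive mutant grown at 25 °C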
EBI2 block – EBI2 (human) antagonism; P32249; EBI2 beta-arrestin recruitment, luminescence, 7a,25-OHC stimulated; inhibition, % at 5 µM; actives 0.81% (n = 360,000); in the data active means inhibition above about 38%;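 further: enzyme fragment complementation signal reports receptor beta-arrestin coupling in cells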
Target sequence (P32249 whole entry, looked up, the tested form may be a part): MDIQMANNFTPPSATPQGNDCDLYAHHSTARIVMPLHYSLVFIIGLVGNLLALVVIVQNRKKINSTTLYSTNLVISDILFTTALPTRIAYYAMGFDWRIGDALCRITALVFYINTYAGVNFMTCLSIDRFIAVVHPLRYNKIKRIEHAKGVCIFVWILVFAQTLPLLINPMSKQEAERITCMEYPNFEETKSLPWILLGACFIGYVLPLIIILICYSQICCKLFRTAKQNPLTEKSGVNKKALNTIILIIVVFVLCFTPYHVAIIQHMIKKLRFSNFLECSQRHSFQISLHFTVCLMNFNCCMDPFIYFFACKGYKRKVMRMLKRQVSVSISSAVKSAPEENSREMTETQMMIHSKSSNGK
TIM10 conf – TIM10 yeast growth inhibition, confirmed. actives 63% (n = 4,600). S. cerevisiae tim10 strain growth, BacTiter-Glo luminescence, 24 h. AID 463215. shares compounds with TIM10 inh. inhibition, % at 10 µM;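 active means inhibition of yeast growth at or above a set limit in either of two replicates at 10 µM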; further: this counterscreen used the strain with wild-type TIM10
tim23-1 conf – confirmation of tim23-1 mutant yeast growth inhibitors; shares compounds with tim23-1 inh; S. cerevisiae tim23-1 growth, BacTiter-Glo luminescence, 24 h; inhibition, % at 20 µM; actives 83% (n = 4,400); AID 463218;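 active means inhibition above about 39% in either of two replicate wells at 20 µM, limit read from the data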;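 further: temperature-sensitive tim23-1 mutant grown at 25 °C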
Of the large screens only hits and unclear results are named; the others gave an inactive call (follow-up assays come after a bar, where shown).

CCOC(=O)c1cnc2c(C)c(Cl)ccc2c1NCCCN1CCOCC1	TIM10 inh 65, tim23-1 inh 51 | TIM10 conf 60 | tim23-1 conf 41
COc1ccccc1[C@]1(C)ON(c2ccccc2C(F)(F)F)C1=O	TIM10 inh 63, tim23-1 inh 69 (no result: SKKanGAS inh) | TIM10 conf 58 | tim23-1 conf inactive
CC(NC(=O)COc1ccc(Br)cc1)C1CCCO1 (stereo not drawn)	none
N#CC1(c2nc3ccccc3[nH]2)CC1c1ccc2c(c1)OCO2 (stereo not drawn)	TIM10 inh 56, tim23-1 inh 56 (no result: PfHsp90 yeast 2) | TIM10 conf 32 | tim23-1 conf 72
CCOC(=O)c1sc(NC(=O)c2ccccc2)cc1C	TIM10 inh 50, tim23-1 inh 64 | TIM10 conf 32 | tim23-1 conf 72
COc1ccccc1C/C(N)=N/OC(=O)c1ccc2c(c1)OCO2	TIM10 inh 71, tim23-1 inh 72 | TIM10 conf 80 | tim23-1 conf 77
Cc1ccc(-c2cn(-c3ccccc3F)c(=S)[nH]2)cc1	TIM10 inh 45, tim23-1 inh 61 | TIM10 conf 47 | tim23-1 conf 48
O=C(Nc1ccc(NC(=O)c2cccs2)cc1)c1cccs1	none
COc1ccc(N2CCN(S(=O)(=O)CCNC(=O)/C=C/c3ccc4c(c3)OCO4)CC2)cc1	none
CC(=O)Nc1nc(SCC(=O)NCc2ccc(F)cc2)[nH]c(=O)c1NC(=O)c1cccs1	none
COc1ccc(OC)c(N/C=C/C(=O)c2ccccc2)c1	TIM10 inh 44, tim23-1 inh 62 | TIM10 conf inactive | tim23-1 conf 83
Cc1ccc(/C(N)=N/OC(=O)c2ccc(C)cc2Cl)cc1	TIM10 inh 82, tim23-1 inh 80 | TIM10 conf 89 | tim23-1 conf inactive
O=C(Nc1ccccc1-c1nnn(CC(=O)N2CCOCC2)n1)c1ccc(F)cc1	none
COc1cc(CNCCCN2CCOCC2)cc(Cl)c1OCC(=O)NC(C)(C)C	none
C=C(C)CSc1nnc([C@@H](NC(=O)OC(C)(C)C)C(C)CC)o1 (stereo partly drawn)	none (no result: PfHsp90 yeast 2)
CCc1ccn2cc(-c3cc(-c4ccccc4)no3)nc2c1	TIM10 inh 62, tim23-1 inh 61 | TIM10 conf 56 | tim23-1 conf 81
Cc1ccc(NC(=O)COC(=O)c2cccc3c(=O)c(C)c(-c4ccccc4)oc23)cc1	none
COc1ccc(-c2cc(-c3ccccc3)nc(N)n2)c(O)c1	none (no result: TIM10 inh, tim10-1 inh, SKKanGAS inh, tim23-1 inh)
Cc1ccc(-c2nnc(N3CCN(c4ccccn4)CC3)c3ccccc23)cc1	TIM10 inh 48, tim23-1 inh 65 | TIM10 conf inactive | tim23-1 conf 72
CCNc1nc(N)nc(-c2cc(Cl)ccc2O)n1	TIM10 inh 50, tim23-1 inh 56 | TIM10 conf inactive | tim23-1 conf inactive
CN(C)S(=O)(=O)c1cccc(NC(=O)/C=C/c2ccc(S(=O)(=O)N3CCOCC3)cc2)c1	none (no result: SKKanGAS inh)
Cc1ccc(C)c(C(=O)Nc2cc(C)nn2-c2nc(C)cc(C)n2)c1	TIM10 inh 43, tim23-1 inh 54 | TIM10 conf 43 | tim23-1 conf 48
O=C(COc1ccc(Cl)cc1)OCC(=O)N1CCOCC1	none (no result: SKKanGAS inh)
O=[N+]([O-])c1ccc(C(O)C(CO)NC(=S)Nc2ccccc2)cc1 (stereo not drawn)	none
COCC1CCCCC1OS(N)(=O)=O (stereo not drawn)	none
Cc1cc(-c2ccccc2)nc(N/N=C/c2ccc(O)cc2O)n1	TIM10 inh 57, tim23-1 inh 64 | TIM10 conf 61 | tim23-1 conf 70
Cc1ccc(-c2nc3ccccc3[nH]2)s1	TIM10 inh 40, tim23-1 inh 51 | TIM10 conf inactive | tim23-1 conf 71
Cc1ccc(-c2cc(N)n3nc(-c4ccc(C)cc4)cc3n2)cc1	none (no result: PfHsp90 yeast 2)
Cc1cc(C(=O)CSc2nnc(N)s2)c(C)n1CCc1ccc(Cl)cc1	none
Cc1ccc(-c2cc(O)cc3sc(=O)oc23)cc1C	TIM10 inh 53, tim23-1 inh 71 | TIM10 conf 68 | tim23-1 conf inactive
Cc1csc2nc(CSc3nncn3-c3ccccc3)c(Br)n12	none
